The panel holds about 79,000 compounds, 15% with a hit somewhere; the sample as a whole holds those more often. Active and inactive are the calls of the source. Rule as the data show it: active = growth inhibition above about 70%; inactive = the rest.
Columns and labels:
[1] = NCI Yeast Anticancer Drug Screen. Data for the wt1 strain (AID 149);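 also: 0% = growth of vehicle-treated wt1 cultures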; details: S. cerevisiae wt1 strain (SPY 50644) growth inhibition, active compounds read high
How it was run: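 Vehicle-normalised growth inhibition; strain wt1; compound exposure.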

[2] = NCI Yeast Anticancer Drug Screen. Data for the rad50EPP+ strain (AID 151);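 also: 0% = growth of vehicle-treated control cultures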; details: S. cerevisiae rad50 mutant strain, active compounds read high
How it was run: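 Yeast strain carrying rad50 alteration (rad50EPP+) exposed to compounds; growth inhibition measured relative to vehicle-treated controls.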

[3] = NCI Yeast Anticancer Drug Screen. Data for the mgt1 strain (AID 153); details: S. cerevisiae mgt1 mutant growth inhibition, active compounds read high
How it was run: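 Yeast mgt1 strain (DNA repair/cell-cycle alteration panel) exposed to compounds; growth inhibition measured relative to vehicle-treated controls.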

[4] = NCI Yeast Anticancer Drug Screen. Data for the rad50 strain (AID 155);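 also: 0% = growth of vehicle-only cultures of the same strain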; details: S. cerevisiae rad50 strain growth inhibition, active compounds read high
How it was run: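 A DNA repair-deficient yeast mutant serves as the test organism; compound-induced growth inhibition is calculated against vehicle-treated cells.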

[5] = NCI Yeast Anticancer Drug Screen. Data for the mec2-1 strain (AID 157); details: S. cerevisiae mec2-1 strain, active compounds read high
How it was run: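 mec2-1 yeast strain, carrying an alteration in DNA damage repair or cell cycle control, was exposed to compounds; growth inhibition was measured relative to vehicle-treated controls.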

[6] = NCI Yeast Anticancer Drug Screen. Data for the rad14 strain (AID 159);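 also: 0% = growth of vehicle-treated control cultures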; details: S. cerevisiae rad14 strain growth inhibition, active compounds read high
How it was run: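 Vehicle-treated cultures served as the baseline for growth inhibition of a DNA repair-mutant yeast strain exposed to each compound.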

[7] = NCI Yeast Anticancer Drug Screen. Data for the sgs1 mgt1 strain (AID 161);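 also: 0% = growth of cultures given vehicle only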; details: S. cerevisiae sgs1 mgt1 strain, active compounds read high
How it was run: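 Yeast cells carrying a defined DNA-repair defect were exposed to test compounds. Growth inhibition was measured relative to vehicle-treated controls.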

[8] = NCI Yeast Anticancer Drug Screen. Data for the CLN2oe strain (AID 163);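 also: 0% = growth of vehicle-only control cultures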; details: S. cerevisiae CLN2oe strain, active compounds read high
How it was run: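 Yeast cells carrying a defined cell-cycle control alteration were exposed to test compounds. Growth inhibition was scored against vehicle-treated control cultures.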

[9] = NCI Yeast Anticancer Drug Screen. Data for the cln2 rad14 strain (AID 165);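 also: 0% = growth equal to vehicle treated cultures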; details: S. cerevisiae cln2 rad14 strain, active compounds read high
How it was run: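 Yeast carrying cln2 and rad14 alterations (cell cycle control and DNA damage repair) were exposed to compounds. Growth inhibition was measured against vehicle-treated controls.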

[10] = NCI Yeast Anticancer Drug Screen. Data for the bub3 strain (AID 167); details: S. cerevisiae bub3 mutant strain, active compounds read high
How it was run: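 Inhibition values come from growth of compound-treated mutant yeast normalised to vehicle-treated controls.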

[11] = NCI Yeast Anticancer Drug Screen. Data for the wt2 strain (AID 169);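 also: 0% = growth of vehicle-treated yeast cultures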; details: S. cerevisiae wt2 strain growth inhibition, active compounds read high
How it was run: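 Yeast cells were exposed to test compounds, and growth inhibition was measured relative to vehicle-treated controls.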

[12] = NCI Yeast Anticancer Drug Screen. Data for the mlh1 strain (AID 171);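 also: 0% = growth of vehicle-treated control cultures of the same strain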; details: S. cerevisiae mlh1 strain growth inhibition, active compounds read high
How it was run: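 Yeast carrying a defined genetic alteration in DNA damage repair or cell cycle control were exposed to test compounds. Growth inhibition was measured relative to vehicle-treated controls.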

[13] = NCI Yeast Anticancer Drug Screen. Data for the mlh1 rad18 strain (AID 175); details: S. cerevisiae mlh1 rad18 strain growth inhibition, active compounds read high
How it was run: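 Growth inhibition of the yeast strain was measured after compound exposure and expressed relative to vehicle-treated controls. The strain carries defined defects in DNA damage repair.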

[14] = NCI Yeast Anticancer Drug Screen. Data for the rad18 strain (AID 177); details: S. cerevisiae rad18 mutant growth inhibition, active compounds read high
How it was run: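 Yeast carrying a defined DNA damage repair alteration were exposed to compounds. Growth inhibition was expressed relative to vehicle-treated controls.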

[15] = NCI Yeast Anticancer Drug Screen. Data for the sgs1 strain (AID 173);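 also: 0% = growth of vehicle-only control cultures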; details: S. cerevisiae sgs1 mutant, active compounds read high
How it was run: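 Yeast mutant strains carrying defined defects in DNA damage repair or cell cycle control were exposed to test compounds. Growth inhibition was scored against vehicle-treated controls.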

[16] = at 5.0 µM (retest, dose inferred, filed as 0.5)
[17] = at 50.0 µM (retest, dose inferred, filed as 5.0)

Measured: growth inhibition

Nc1nc(Cl)c(Cl)c(Cl)n1
active: [1]; at 100.0 µM 99% | [2]; at 11.0 µM 89% | [2]; at 33.0 µM 93% | [2]; at 100.0 µM 99% | [3]; at 33.0 µM 90% | [3]; at 100.0 µM 99% | [4]; [17] 100% | [4]; at 100.0 µM 99% | [5]; at 33.0 µM 99% | [5]; [17] 99% | [5]; at 50.0 µM 72.4% | [5]; at 100.0 µM 99% | [6]; at 33.0 µM 99% | [6]; at 100.0 µM 99% | [7]; [17] 99% | [8]; at 100.0 µM 99% | [9]; [17] 99% | [10]; at 33.0 µM 92% | [10]; [17] 99% | [10]; at 100.0 µM 99% | [11]; at 33.0 µM 80% | [11]; at 100.0 µM 99% | [12]; at 33.0 µM 93% | [12]; at 100.0 µM 99% | [13]; [16] 80% | [13]; [17] 99% | [14]; at 33.0 µM 77% | [14]; at 100.0 µM 99%
inactive: [1]; at 1.2 µM -2% | [1]; at 3.7 µM 1% | [1]; at 11.0 µM 14% | [1]; at 33.0 µM 57% | [2]; at 1.2 µM 0% | [2]; at 3.7 µM 34% | [3]; at 1.2 µM 1% | [3]; at 3.7 µM 5% | [3]; at 11.0 µM 20% | [4]; at 1.2 µM 2% | [4]; at 3.7 µM 3% | [4]; [16] 44% | [4]; at 11.0 µM 17% | [4]; at 33.0 µM 51% | [4]; at 50.0 µM 47.3% | [5]; at 1.2 µM 2% | [5]; at 3.7 µM 14% | [5]; [16] 28% | [5]; at 11.0 µM 42% | [6]; at 1.2 µM 3% | [6]; at 3.7 µM 8% | [6]; at 11.0 µM 30% | [7]; [16] 59% | [7]; at 50.0 µM 32.3% | [8]; at 1.2 µM -1% | [8]; at 3.7 µM 0% | [8]; at 11.0 µM 14% | [8]; at 33.0 µM 30% | [9]; [16] 7% | [9]; at 50.0 µM 13.8% | [10]; at 1.2 µM -4% | [10]; at 3.7 µM 1% | [10]; [16] 27% | [10]; at 11.0 µM 18% | [10]; at 50.0 µM -8.05% | [11]; at 1.2 µM 0% | [11]; at 3.7 µM 4% | [11]; at 11.0 µM 17% | [12]; at 1.2 µM -2% | [12]; at 3.7 µM 3% | [12]; at 11.0 µM 18% | [13]; at 50.0 µM 30.4% | [14]; at 1.2 µM 1% | [14]; at 3.7 µM 5% | [14]; at 11.0 µM 19%

[O-][n+]1c2ccc(O)cc2nc2ccc(Br)cc21
inactive: [2]; at 1.2 µM 6% | [2]; at 3.7 µM 20% | [2]; at 11.0 µM 55% | [3]; at 1.2 µM 4% | [3]; at 3.7 µM 21% | [3]; at 11.0 µM 46% | [4]; at 1.2 µM 2% | [4]; at 3.7 µM 18% | [4]; [16] 36% | [4]; at 11.0 µM 56% | [5]; at 1.2 µM -1% | [5]; at 3.7 µM 12% | [5]; [16] 2% | [5]; at 11.0 µM 25% | [5]; at 33.0 µM 49% | [5]; at 100.0 µM 61% | [6]; at 1.2 µM 2% | [6]; at 3.7 µM 7% | [6]; at 11.0 µM 29% | [6]; at 33.0 µM 67% | [7]; [16] 30% | [7]; at 50.0 µM 65% | [8]; at 1.2 µM 14% | [8]; at 3.7 µM 21% | [8]; at 11.0 µM 40% | [8]; at 33.0 µM 54% | [8]; at 100.0 µM 64% | [9]; [16] 16% | [9]; at 50.0 µM 49% | [10]; at 1.2 µM 5% | [10]; at 3.7 µM 16% | [10]; [16] 32% | [10]; at 11.0 µM 41% | [11]; at 1.2 µM 3% | [11]; at 3.7 µM -40% | [11]; at 11.0 µM 25% | [11]; at 33.0 µM 60% | [12]; at 1.2 µM 2% | [12]; at 3.7 µM 15% | [12]; at 11.0 µM 29% | [15]; at 1.2 µM 4% | [15]; at 3.7 µM 8% | [15]; at 11.0 µM 28% | [13]; [16] 50% | [14]; at 1.2 µM 5% | [14]; at 3.7 µM 21% | [14]; at 11.0 µM 57%
active: [2]; at 33.0 µM 75% | [2]; at 100.0 µM 77% | [3]; at 33.0 µM 85% | [3]; at 100.0 µM 87% | [4]; at 33.0 µM 87% | [4]; [17] 96% | [4]; at 50.0 µM 88.5% | [4]; at 100.0 µM 87% | [5]; [17] 81% | [5]; at 50.0 µM 78.8% | [6]; at 100.0 µM 81% | [7]; [17] 86% | [9]; [17] 88% | [10]; at 33.0 µM 78% | [10]; [17] 74% | [10]; at 50.0 µM 84% | [10]; at 100.0 µM 70% | [11]; at 100.0 µM 80% | [12]; at 33.0 µM 75% | [12]; at 100.0 µM 84% | [15]; at 33.0 µM 74% | [15]; at 100.0 µM 84% | [13]; [17] 93% | [13]; at 50.0 µM 92.2% | [14]; at 33.0 µM 90% | [14]; at 100.0 µM 90%

CCN(CC)CC(O)c1ccc2ccc3ccccc3c2c1 (centres undefined)
active: [4]; at 50.0 µM 70.9% | [6]; at 100.0 µM 70% | [10]; [17] 71%
inactive: [1]; at 1.2 µM 4% | [1]; at 3.7 µM 10% | [1]; at 11.0 µM 18% | [1]; at 33.0 µM 16% | [1]; at 100.0 µM 19% | [2]; at 1.2 µM -1% | [2]; at 3.7 µM 1% | [2]; at 11.0 µM 2% | [2]; at 33.0 µM -1% | [2]; at 100.0 µM -11% | [3]; at 1.2 µM 2% | [3]; at 3.7 µM 4% | [3]; at 11.0 µM 6% | [3]; at 33.0 µM 21% | [3]; at 100.0 µM 59% | [4]; at 1.2 µM 6% | [4]; at 3.7 µM 10% | [4]; [16] -1% | [4]; at 11.0 µM 15% | [4]; at 33.0 µM 10% | [4]; [17] 52% | [4]; at 100.0 µM 39% | [5]; at 1.2 µM 3% | [5]; at 3.7 µM 7% | [5]; [16] 15% | [5]; at 11.0 µM 11% | [5]; at 33.0 µM 15% | [5]; [17] 20% | [5]; at 50.0 µM 37.4% | [5]; at 100.0 µM 33% | [6]; at 1.2 µM 7% | [6]; at 3.7 µM 23% | [6]; at 11.0 µM 35% | [6]; at 33.0 µM 28% | [7]; [16] 16% | [7]; [17] 7% | [7]; at 50.0 µM 42.7% | [9]; [16] -22% | [9]; [17] -22% | [9]; at 50.0 µM 32% | [10]; at 1.2 µM 1% | [10]; at 3.7 µM 4% | [10]; [16] 10% | [10]; at 11.0 µM -20% | [10]; at 33.0 µM 43% | [10]; at 50.0 µM 65.2% | [10]; at 100.0 µM 45% | [11]; at 1.2 µM 2% | [11]; at 3.7 µM 8% | [11]; at 11.0 µM 17% | [11]; at 33.0 µM 21% | [11]; at 100.0 µM 36% | [12]; at 1.2 µM 8% | [12]; at 3.7 µM 8% | [12]; at 11.0 µM 16% | [12]; at 33.0 µM 16% | [12]; at 100.0 µM 40% | [15]; at 1.2 µM 8% | [15]; at 3.7 µM 17% | [15]; at 11.0 µM 34% | [15]; at 33.0 µM 48% | [15]; at 100.0 µM 64% | [13]; [16] 3% | [13]; [17] 19% | [13]; at 50.0 µM 51.1% | [14]; at 1.2 µM 17% | [14]; at 3.7 µM 22% | [14]; at 11.0 µM 27% | [14]; at 33.0 µM 38% | [14]; at 100.0 µM 59%

Reference: PubChem BioAssay (NCI)
